Screens deposited in PubChem BioAssay by National Center for Advancing Translational Sciences (NCATS).
Lassa entry inh: blocks Lassa virus binding to or entry into cells. Potency, µM (titrated, usually from 37.9 µM), for the others: at the top dose activity change, negative = inhibition, actives largely listed as inhibitors. AID 540256. Lassa virus pseudotype entry inhibition, cell reporter. 300,000 tested, 1.2% active; calls by dose curve; tested in HEK293 cells; also: potency is read from the fitted curve at half-maximal effect; nearly all actives have a fitted effect of over 50% in size
HCV inhibitor: HCV inhibition | 340,000 tested, 3.4% active | Potency, µM (top dose mostly 41.8 µM), without a hit: at the highest dose activity change, negative = inhibition, usual class: inhibitors | AID 651820 | Huh7.5.1 HCVcc-Cre infection, luciferase reporter, 44 h; active = well fitted inhibition curve with a large enough effect; inconclusive = small, poorly fitted or top-dose-only effect, or another doubt; inactive = no such curve, though single readings can be large or run the other way; also: potency is read from the fitted curve at half-maximal effect
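Cells seeded at 1,000/well and cultured 4 h, then compounds added followed by HCVcc-Cre virus (~0.5 moi). After 44 h further culture, luciferase substrate was added, plates held 15 min at room temperature, and luminescence read for 15 sec.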
VACV mCherry inh: vaccinia inhibition (mCherry reporter) | Vaccinia virus mCherry reporter infection, fluorescence | Potency, µM (top dose mostly 36.5 µM), for the others: at the highest dose activity change, negative = inhibition, most hits filed as inhibitors | 310,000 tested, 0.63% active; calls by dose curve; tested in A549 cells; also: potency is read from the fitted curve at half-maximal effect; nearly all actives have a fitted effect of over 35% in size
HCMV antiviral: blocks human cytomegalovirus replication. 410,000 tested, 4.5% active. AID 1259415. HFF cells, HCMV-luciferase reporter, 72 h; active compounds read low. activity change, negative = inhibition, % at 57.5 µM; in the data active = activity change below about -60%; inconclusive = no clear call, values can overlap the other calls; inactive = above about -39%
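Luciferase read-out from HCMV-luciferase-infected HFFs (MOI 1 PFU/cell) 72 h post infection at 37C; compounds added after 16 h cell attachment; activity normalized between buffer-only basal and Salinomycin (10uM) inhibitor controls.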
Marburg entry inh: Marburg virus entry inhibition | 300,000 tested, 1.8% active | Potency, µM (titrated, usually from 37.8 µM), for the others: at the top dose activity change, negative = inhibition, hits mostly inhibitors | Marburg virus pseudotyped entry inhibition, cell reporter; calls by dose curve; tested in HEK293 cells; also: potency is read from the fitted curve at half-maximal effect
Vaccinia Venus: vaccinia inhibition (Venus reporter) | Vaccinia virus Venus reporter expression, fluorescence | Potency, µM (highest dose often 36.5 µM), for inactives: at the highest dose activity change, negative = inhibition, hits mostly inhibitors | 330,000 tested, 0.46% active; calls by dose curve; tested in A549 cells; also: potency is read from the fitted curve at half-maximal effect; nearly all actives have a fitted effect of over 30% in size
Numbers without * were called inactive; i = inactive; u = inconclusive; x = no result given; [ ] = dose if it differs, or a comment. Most compounds without a hit are left out; they make up all but 7.8% or so of the library. % is scaled to controls: 0 for no effect and ±100 for the full control effect.

SMILES | Lassa entry inh | HCV inhibitor | VACV mCherry inh | HCMV antiviral | Marburg entry inh | Vaccinia Venus
CCC(=O)Oc1ccc(-c2nc3ccccc3c(=O)o2)cc1 | 27%[46.1 µM] | x | -7% | 15 | u | -6%
C=CCOC(=O)/C(=C/c1cccnc1)NC(=O)c1ccccc1 | x | 13% | x | 15 | x | x
CC1(C(=O)NCCc2ccccc2)Cc2c(-c3cccc(C(F)(F)F)c3)ccnc2O1 (stereo unspecified) | x | x | u | -62* | x | -26%
Cc1ccccc1NC(=O)c1c(NC(=O)Cc2ccccc2)sc2c1CCC2 | 2%[46.1 µM] | x | 1% | -30 | x | -5%
COc1ccc(Cn2nnnc2CN2CCC(c3nc4ccccc4s3)CC2)cc1 | u | 25µM* | x | -70* | u | x
COC(=O)C1CCN(c2nc3ccccc3nc2[C@@H](C#N)C(=O)NCCc2ccccc2)CC1 | x | x | x | x | 0% | x
Cc1ccccc1NC(=O)CCNC(=O)Cn1ccc2ccccc2c1=O | 12%[46.1 µM] | x | -12% | 11 | 20%[46.1 µM] | -2%
COc1ccc(OC)c(CCNC(=O)c2cc3cccc4c3n2CCS4)c1 | -25%[46.1 µM] | x | -7% | 0 | x | -5%
CCOc1cc(/C=C/C(=O)O)ccc1OCCO | 11% | 10% | x | -31 | 2% | x
COc1ccccc1OCC(=O)Nc1sc2c(c1C(=O)NCC1CCCO1)CCC2 (stereo unspecified) | -7% | 0.89µM* | -16% | u | u | -9%
COc1ccc(OC)c(NC(=O)c2ccc3nc(C(C)C)oc3c2)c1 | -12%[46.1 µM] | x | -10% | 32 | x | -5%
O=C(Nc1nnc(SCc2ccc(F)cc2)s1)c1ccccn1 | u | u | u | -99* | u | u
N#CC(=C1C=CC(=NO)C(Cl)=C1)c1ccccc1 | x | x | 1% | -98* | x | -10%
O=C(NC1CC2CCCC(C1)N2Cc1ccccc1)c1cccc(Cl)c1 (stereo unspecified) | 1% | -7% | -14% | -40 | 1.3µM* | -5%
C=CCN(c1ccccc1)S(=O)(=O)c1cccc(C(=O)Nc2cc(C)ccn2)c1 | 18µM* | u | -8% | u | 8.9µM* | 6%
O=C(C1CCC(Cn2c(=S)[nH]c3ccccc3c2=O)CC1)N1CCN(c2ccccc2)CC1 (stereo unspecified) | 4% | 10µM* | u | u | u | -29%
COc1ccc(OC)c(CN2CCN(C(=O)c3cccc(S(=O)(=O)Nc4ccc(C)cc4)c3)CC2)c1 | -4%[46.1 µM] | 10µM* | -21% | -6 | u | u
CCCCn1c(N)c(-c2nc3ccccc3s2)c2c([N+](=O)[O-])nn(CC)c(=O)c21 | u | u | x | -29 | u | x
COc1ccccc1/C=c1/[nH]c(=O)/c(=C\c2ccccc2OC)[nH]c1=O | x | x | -1% | x | x | -11%
CC1(CCc2ccc3c(c2)OCO3)NC(=O)c2ccccc2N1 (stereo unspecified) | 4% | 24% | x | 19 | -19% | x
Cc1cc(NC(=O)Cn2c(=O)oc3cc(S(=O)(=O)N4CCCC4)ccc32)ccc1Br | -22%[46.1 µM] | x | -18% | -19 | x | -10%
COc1cc(CN2CCC3(CCC(CNC(=O)c4ccccc4)O3)CC2)cc(OC)c1 (stereo unspecified) | x | x | i | x | x | -6%
Cc1noc(C)c1CSc1nc2ccccc2[nH]1 | 5% | 18% | x | 95 | 14% | u
C[C@@H](NC(=O)c1ncn2c1c(=O)[nH]c1ccc(Br)cc12)c1ccccc1 | x | x | u | -100* | x | u
Cc1ccc(/C=C2\SC(=S)N(CCC(=O)N3CCCCC3)C2=O)cc1 | 10% | 5% | -13% | 6 | -4%[46.1 µM] | 2%
SMILES | Lassa entry inh | HCV inhibitor | VACV mCherry inh | HCMV antiviral | Marburg entry inh | Vaccinia Venus
COc1cccc([C@H]2/C(=C(\O)c3ccc(OC)c(OC)c3)C(=O)C(=O)N2c2cc(C)on2)c1 | x | x | x | x | -12%[46.1 µM] | x
CCCCCCN1C[C@H](O)[C@@H](n2cc(-c3ccc(F)cc3)nn2)C[C@H]1c1ccc(C)cc1 | 25µM* | x | x | x | x | x
COc1ccc(NC(=O)C2Cc3c(-c4ccco4)ccnc3O2)cc1OC (stereo unspecified) | x | x | u | -73* | x | -28%
CCCCCc1c(-c2ccccc2F)ncn1CCc1ccccc1OC | x | x | -7% | u | x | -3%
CCCC(=O)Nc1cc(C)c(NC(=O)c2ccncc2)cn1 | 2.8µM* | 7% | -13% | -5 | 3% | -4%
O=C(C1CC1)N1CCC(Oc2cccc(C(=O)N3CCCCC3CCO)c2)CC1 (stereo unspecified) | x | 7% | x | -3 | x | x
